Bioassay records: PubChem BioAssay, National Center for Advancing Translational Sciences (NCATS)
HCV inhibitor = qHTS Assay for Inhibitors of Hepatitis C Virus (HCV); Huh7.5.1 HCVcc-Cre infection, luciferase reporter, 44 h; Potency, µM (titrated, usually from 41.8 µM), inactives show at the top dose activity change, negative = inhibition, most hits filed as inhibitors; 340,000 tested, 3.4% active; AID 651820, 2012; also: potency is read from the fitted curve at half-maximal effect; % is scaled to controls: 0 for no effect and ±100 for the full control effect
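Cells (1,000/well) were plated 4 h before compound, then infected with HCVcc-Cre virus (~0.5 moi). After 44 h further culture, infection was read as luciferase luminescence following a 15 min substrate incubation at room temperature.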
Pf growth 96h = Primary qHTS for delayed death inhibitors of the malarial parasite plastid, 96 hour incubation. P. falciparum luciferase reporter growth, 96 h. Potency, µM (highest dose often 28.7 µM), for the others: top-dose activity change, negative = inhibition, most hits filed as inhibitors. 320,000 tested, 6.9% active; also: potency is read from the fitted curve at half-maximal effect; % is scaled to controls: 0 for no effect and ±100 for the full control effect
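Plates of compound plus infected erythrocytes (2% hematocrit, 0.05% parasitemia final) incubate 96 hours, 37 C, 5% CO2. Detection reagent added; reduced luminescence from the parasites' luciferase reporter flags inhibition.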
AMA1 RON2 block = qHTS for Inhibitors of AMA1-RON; Towards Development of Antimalarial Drug Lead: Primary Screen; Plasmodium falciparum AMA1 (3D7) - RON2 peptide interaction; AlphaScreen AMA1-biotinylated RON2 peptide binding; Potency, µM (titrated, usually from 58.2 µM), without a hit: top-dose activity change, negative = inhibition, hits mostly inhibitors; 360,000 tested, 0.2% active; AID 720542, 2013;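 also: potency is read from the fitted curve at half-maximal effect; 0% = vehicle wells and -100% = peptide control; nearly all actives have a fitted effect of over 45% in size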
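AMA1 (3D7) with his tag at 25 nM final met compounds first, then biotinylated RON2 peptide at 25 nM; detection used donor plus acceptor beads, 10 µg/mL apiece, read by AlphaScreen after 30 min at room temperature.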
Shiga inhibitor = A qHTS for Small Molecule Inhibitors of Shiga Toxin; Vero cells, Shiga toxin protein synthesis inhibition reporter; AID 2315, 2010; inhibition, % at 38.7 µM; 290,000 tested, 9.2% active; in the data active = inhibition mostly above about 28%, no sharp cut-off; inactive = mostly below about 43%; also: 0% is about no effect
Cycloheximide cs = Cycloheximide Counterscreen for Small Molecule Inhibitors of Shiga Toxin; max response, %; AID 2314, 2010; 300,000 tested, 12% active; cell reporter, cycloheximide protein synthesis inhibition counterscreen; in the data active = max response mostly above about 13%, no sharp cut-off; inactive = mostly below about 14%; also: read at 38.3 µM for the half of the compounds with a filed dose; 0% is about no effect
Pf growth 48h = Primary qHTS for delayed death inhibitors of the malarial parasite plastid, 48 hour incubation; P. falciparum luciferase growth in erythrocytes, 48 h; Potency, µM (top dose mostly 28.7 µM), inactives show at the highest dose activity change, negative = inhibition, actives largely listed as inhibitors; 310,000 tested, 5.9% active; AID 504832, 2011; also: potency is read from the fitted curve at half-maximal effect; % is scaled to controls: 0 for no effect and ±100 for the full control effect
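Luciferase-expressing parasites in RBCs, 2% Hct / 0.1% parasitemia final; RPMI 1640 + 0.5% Albumax; 37 C, 5% CO2, one generation; luminescence read-out, lower signal = inhibition.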
The depositor's hits bear a star; i = inactive; ? = inconclusive; . = no result shown; + = active, no number; [ ] = dose if it differs, or a comment. Most compounds without a hit are left out; they make up all but 21% or so of the library. Unless noted, calls follow the shape of the dose curve; as a rule, active = well fitted curve in the direction sought with a large enough effect; inconclusive = small, poorly fitted or top-dose-only effect, or another doubt; inactive = no such curve, though single readings can be large; an effect the other way counts as inactive or inconclusive.

SMILES	HCV inhibitor	Pf growth 96h	AMA1 RON2 block	Shiga inhibitor	Cycloheximide cs	Pf growth 48h
COC(=O)c1sc(C(F)(F)F)c(-c2ccccc2)c1S(=O)(=O)N1CCOCC1	5.9%	.	-0.4%	.	.	.
NC(=O)COC(=O)c1c2c(nc3ccccc13)CCCCC2	-29.8%	-12.8%	-4.5%	-22.8	6.8	-19.7%
O=C(COc1ccccc1Cl)Nc1nc(-c2ccncc2)cs1	22.4µM*	.	-1.8%	.	.	.
O=C1CC(c2cccnc2)=NN1c1ccccc1	-11.6%	-2.3%	4.4%	-5.4	0.4	-20.0%
COc1ccc(OC)c(N(CC(=O)Nc2ccc3c(c2)OCO3)S(=O)(=O)c2ccccc2)c1	?	?	-0.8%	2.7	-1.9	?
COc1ccc(C(NC(C)=O)c2ccc3cccnc3c2O)c(OC)c1 (centres undefined)	5.01µM*	3.29µM*	-39.1%	-8.8	-4.3	1.65µM*
COC(=O)c1c(N)n(-c2ccc(N3CCOCC3)cc2)c2nc3ccccc3nc12	.	.	.	7.0	1.1	.
O=C(NCc1ccccc1C(F)(F)F)c1cccc2c1C(=O)c1ccc(N3CCCCC3)cc1S2(=O)=O	?	.	10.4%	.	.	.
COc1ccccc1C(=O)NNC(=O)c1csc(N2CCOCC2)n1	4.0%	6.5%	101.3%	.	.	?
O=C(NCc1ccc(F)cc1)c1cc(-c2cccs2)on1	-22.9%	?	2.1%	24.8	25.7*	38.0%
O=C(C[n+]1cccc(/C=N/O)c1)NC(=O)Nc1ccccc1	.	.	-11.3%	.	.	.
COC(=O)c1cc2c([nH]c3ccccc32)c(C)n1	.	1.8%	.	-4.5	-4.6	1.3%
Cn1c(SCC(N)=O)nnc1-c1ccc(C(C)(C)C)cc1	-1.9%	1.4%	1.9%	13.7	16.6*	55.9%
CCOC(=O)c1ccc(NC(=O)CN(C)S(=O)(=O)c2ccc(OC)cc2)cc1	-18.8%	10.6%	12.8%	0.5	11.1	?
O=C(NC(=S)Nc1cc([N+](=O)[O-])ccc1Cl)c1ccccc1	?	.	-7.4%	62.3*	41.2*	.
CC(/C=C/c1ccc(Cl)o1)=C\C(=O)O	12.0%	1.47µM*	5.4%	26.4	1.0	14.1%
CCc1ccccc1NC(=O)CN1CCN(CC(=O)Nc2ccc3c(c2)OC2(CCCCC2)O3)CC1	?	.	0.0%	.	.	.
OCCN1C2=NCCCN2c2ccccc21	10.2%	7.38µM*	4.9%	-13.5	-4.6	0.0%
COc1ccc([C@H]2[C@H](C(=O)C(C)(C)C)N3N=Cc4ccccc4C3C23C(=O)OC(C)(C)OC3=O)cc1 (some centres undefined)	-7.7%	6.9%	10.7%	-8.2	-4.0	-21.7%
Cc1ccc(NC(=O)CCCSc2ccccc2)cc1S(=O)(=O)N1CCOCC1	?	?	20.5%	-2.4	11.5	?
CCOC(=O)C1CCN(C2=C(NS(=O)(=O)c3ccc(Cl)cc3)C(=O)c3ccccc3C2=O)CC1	5.7%	?	12.6µM*	11.1	-3.5	?
O=C(C(Br)=Cc1ccccc1)c1ccccc1	?	.	12.8%	.	.	.
Cc1ccc(S(=O)(=O)N2CCCC(C(=O)NCC3CCCO3)C2)cc1 (centres undefined)	11.2%	24.7%	8.8%	-1.9	-1.6	3.3%
COc1ccc(Cl)cc1NC(=O)NNC(=O)c1ccccn1	3.3%	10.4µM*	95.6%	-1.0	23.8*	-22.6%
O=C(Nc1cnc2ccccn2c1=O)c1ccc(Cl)cc1	-8.2%	90.0%	-2.5%	112.7*	33.5*	110.3%
SMILES	HCV inhibitor	Pf growth 96h	AMA1 RON2 block	Shiga inhibitor	Cycloheximide cs	Pf growth 48h
O=C(COc1ccc2c(-c3ccccc3)cc(=O)oc2c1)Nc1ccc(CCO)cc1	7.08µM*	29.9%	-4.5%	2.2	-1.4	29.5%
CN(CCCCCCCCC(=O)/C=N/O)Cc1ccccc1	9.7%	2.62µM*	-0.8%	-6.8	-6.2	.
Cc1cc(N2CCN(S(=O)(=O)c3ccccc3)CC2)nc2c(C)cccc12	?	13.1µM*	10.0%	-6.9	-6.7	-6.8%
O=C1CCCc2cc3c(cc21)CC1(C3)Cc2cc3c(cc2C1)C(=O)CCC3	11.2µM*	?	-5.9%	7.7	-1.7	5.22µM*
COc1ccc(-n2c(SCC(=O)NC3CCCCC3)nc3ccsc3c2=O)cc1	9.1%	5.5%	19.5%	51.9	-3.9	3.0%
CCCN(C(=O)Cc1c(C(=O)O)n(C)c2ccccc12)c1cccc(C)c1	25.7%	-9.4%	1.4%	-5.8	-3.6	-0.2%
COC(=O)c1cc(S(=O)(=O)N2CCCC2=O)c(Cl)cc1Cl	-17.4%	10.4µM*	4.5%	-6.0	-1.6	?
CC(C)OC(=O)CSc1nc2cc3c(cc2cc1C#N)OCO3	-12.4%	-2.5%	5.2%	33.2	7.0	105.4%
COc1ccc(NC(=O)/C(C#N)=C/c2ccc(-c3ccccc3C(=O)O)o2)cc1	21.2%	?	-6.5%	-9.3	1.5	9.1%
CCOP(=O)(OCC)c1nc(-c2ccc(Br)cc2)oc1N1CCCCC1	?	-11.3%	-2.3%	-6.1	-1.1	10.4µM*
COc1cccc(/C=N/Nc2nc(Nc3ccccc3)nc(-n3nc(C)cc3C)n2)c1O	8.91µM*	?	-0.4%	31.3*	43.7*	.
O=C(O)c1cccc(-c2nc3ccccc3[nH]2)c1	24.8%	2.33µM*	0.4%	32.2*	26.7*	197.1%
CC(=O)N1c2ccc(S(=O)(=O)N3CCC(C(=O)NCc4ccccc4Cl)CC3)cc2CC1C (centres undefined)	8.9%	9.28µM*	1.1%	-5.9	9.2	?
CSc1cccc(CN2CCCC(CNC(=O)c3ccco3)C2)c1 (centres undefined)	-23.6%	?	-3.2%	-15.4	-5.9	?
CC(=O)Nc1ccc(-c2ccc(NC(C)=O)c(O)c2)cc1O	-6.1%	98.8%	0.0%	33.0*	18.3*	109.0%
O=C(CSc1nnc2c(n1)[nH]c1ccccc12)Nc1nncs1	-11.2%	?	11.2%	-9.0	-6.0	19.9%
Cc1cc(C(=O)Nc2nnc(C(F)(F)F)s2)no1	-22.6%	-18.9%	0.0%	20.7	10.6	-11.2%
Cc1cccc(NC(=O)COc2cccc3c2CCN(C)C3=O)c1C	?	?	4.1%	-19.4	-2.2	?
Nc1nc2ncccn2c1-c1ccc(C(F)(F)F)cc1	.	.	102.0%	.	.	.
CCCN(CCC)C(=O)Nc1cc(Cl)ccc1OC	-14.2%	?	18.3%	14.9	6.1	-29.2%
